HT1080-NT tox = kills 2HG-producing HT-1080-NT fibrosarcoma cells; Potency, µM (doses to about 46.1 µM), inactives show at the top dose activity, negative = less viability, most hits filed as cytotoxic; AID 686970; HT-1080-NT fibrosarcoma viability, CellTiter-Glo ATP luminescence, 48 h; 1.6% of 360,000 active;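 also: NT is the 2HG producing partner of a matched IDH1 knockdown line; potency is read from the fitted curve at half-maximal effect; 0% = DMSO-treated cells and -100% = media-only wells without cells; nearly all actives have a fitted effect of over 55% in size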
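Compounds were tested in concentration-response format on HT-1080-NT cells for 48 hours at 37 degrees C. Cell viability came from CellTiter-Glo luminescence; curves were classified by r2, response magnitude and activity.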
ELG1 DNA repair = inhibitors of ELG1-dependent DNA repair in HEK293T cells | HEK293T ELG1-luciferase reporter, luminescence, 16 h; DNA damage induced by 5-fluorouridine | Potency, µM (top dose mostly 46.1 µM), for the others: at the top dose activity change, negative = inhibition, hits mostly inhibitors | 2.3% of 330,000 active; also: potency is read from the fitted curve at half-maximal effect; nearly all actives have a fitted effect of over 55% in size
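Luminescence from the luciferase reporter, measured 30 min after ONE-Glo reagent at room temperature, was the read-out. Beforehand, 2,000 cells per well were exposed for 16 hr at 37 °C to 5-fluorouridine together with compound or vehicle.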
IL1B secr inh = inhibitors of inflammasome signaling (IL-1 beta secretion). THP-1 LPS/ATP IL-1B secretion, AlphaLISA, 16 h; stronger effect = lower value. activity change, % at 57.5 µM. 4.7% of 360,000 active; in the data active = activity change below about -50%; inconclusive = mostly about -30% to -49%
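THP-1 cells pretreated 1 hr with compounds (up to 57.5 uM final), then stimulated with LPS (250 ng/mL final) plus ATP (1.25 mM final); secreted IL-1B measured by AlphaLISA after 16 hr, decreased signal indicating inhibition.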
TDP1 cell noCPT = qHTS for Inhibitors of human tyrosyl-DNA phosphodiesterase 1 (TDP1): qHTS in cells in absence of CPT | DT40 Tdp1-/- hTDP1 cells, no CPT, ATP luminescence, 48 h | Potency, µM (doses to about 46.2 µM), inactives show top-dose activity change, negative = growth inhibition, hits mostly inhibitors | 15% of 420,000 active; also: potency is read from the fitted curve at half-maximal effect; nearly all actives have a fitted effect of over 55% in size
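Chicken DT40 Tdp1-/- cells stably complemented with human TDP1 were seeded at 400 cells/well with DMSO in place of 20 nM camptothecin. After compound pinning, cells grew at least 48 hr at 37 °C; viability read by CellTiter-Glo luminescence.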
HT1080 IDH1KD tx = toxicity to HT-1080 IDH1 knockdown cells (counter line). HT-1080 IDH1 knockdown viability, ATP luminescence, 48 h. Potency, µM (titrated, usually from 46.1 µM), for the others: at the top dose activity, negative = toxicity, actives largely listed as cytotoxic. 2% of 360,000 active. AID 686971;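 also: potency is read from the fitted curve at half-maximal effect; 0% = DMSO wells and -100% = cell-free medium wells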
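% activity derives from luminescence (CellTiter-Glo), normalised to DMSO and no-cell wells. HT-1080-IDH1KD cells, 750/well, had 48 h compound exposure at 37 °C.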
TDP1 cell CPT = DT40-hTDP1 cell growth loss with CPT. chicken DT40 Tdp1-/-;hTDP1 cells + 20 nM CPT, ATP luminescence, 48 h. Potency, µM (series often up to 46.2 µM), without a hit: at the highest dose activity change, negative = growth inhibition, hits mostly inhibitors. 12% of 420,000 active; also: potency is read from the fitted curve at half-maximal effect; nearly all actives have a fitted effect of over 55% in size
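Cell growth measured by CellTiter-Glo luminescence after a minimum 48 h, 37 C compound exposure with 20 nM CPT in Tdp1-knockout DT40 cells stably expressing hTDP1, seeded 400/well; qHTS titration format.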
Active calls of the source: *. Compounds with a hit are over-represented: about 19% of the library has one in this group of screens. Unless noted, calls follow the shape of the dose curve; as a rule, active = well fitted curve in the direction sought with a large enough effect; inconclusive = small, poorly fitted or top-dose-only effect, or another doubt; inactive = no such curve, though single readings can be large; an effect the other way counts as inactive or inconclusive. Unless noted, % is scaled to controls: 0 for no effect and ±100 for the full control effect.

For Cc1ccc2nc(-c3ccc(Cl)c(NC(=O)COc4cccc(C)c4C)c3)oc2c1 the results were TDP1 cell noCPT -2% and TDP1 cell CPT -4%.
Screening COCCN1C(=O)C(CC(=O)Nc2ccc(C(C)=O)cc2)SC1=Nc1ccccc1 (stereo not drawn) returned HT1080-NT tox -17%, ELG1 DNA repair 1%, IL1B secr inh 15, TDP1 cell noCPT inconclusive, HT1080 IDH1KD tx -10% and TDP1 cell CPT 16µM*.
Cc1ccc2cc([N+](=O)[O-])ccc2n1 was read as HT1080-NT tox 13%, ELG1 DNA repair 0%, IL1B secr inh 7, TDP1 cell noCPT -3%, HT1080 IDH1KD tx 10% and TDP1 cell CPT 1%.
Screening O=C(c1ccccc1)N1CCN(c2ccccc2F)CC1 returned HT1080-NT tox 10%, ELG1 DNA repair 16%, IL1B secr inh -25, TDP1 cell noCPT -20%, HT1080 IDH1KD tx 10% and TDP1 cell CPT -11%.
Screening O=C(CN1CCC(NC(=O)C2CC2)CC1)Nc1cccc(F)c1 returned HT1080-NT tox 13%, ELG1 DNA repair 1%, IL1B secr inh 12, TDP1 cell noCPT 7%, HT1080 IDH1KD tx 5% and TDP1 cell CPT 18%.
COc1ccccc1CNC(=O)CCCn1nc(C)c2sc3ccccc3c2c1=O was read as TDP1 cell noCPT -20% and TDP1 cell CPT -18%.
O=C(CNc1ccc2ccccc2c1)N/N=C/c1ccc(C(=O)O)cc1 was read as HT1080-NT tox 1%, ELG1 DNA repair 24%, IL1B secr inh -2, TDP1 cell noCPT 2%, HT1080 IDH1KD tx -4% and TDP1 cell CPT -2%.
Screening COc1ccc(NC(=O)c2n[nH]c(=O)c3ccccc23)cc1S(=O)(=O)N1CCCCC1 returned HT1080-NT tox -1%, ELG1 DNA repair 23µM*, IL1B secr inh -10, TDP1 cell noCPT inconclusive, HT1080 IDH1KD tx -19% and TDP1 cell CPT inconclusive.
`O=C(NCc1cc(Cl)cc(Cl)c1)c1csc([C@@H]2O[C@H](CO)[C@H](O)[C@H](O)[C@H]2O)n1` gave HT1080-NT tox 11%, IL1B secr inh 6, TDP1 cell noCPT 0%, HT1080 IDH1KD tx 6% and TDP1 cell CPT -22%.
`CC1(C(=O)Nc2ccc(Cl)cc2)Cc2c(-c3cccc(C(N)=O)c3)ccnc2O1` (stereo not drawn) gave HT1080-NT tox inconclusive, IL1B secr inh 0, TDP1 cell noCPT 5.8µM*, HT1080 IDH1KD tx 4.6µM* and TDP1 cell CPT 3.7µM*.
CN1CCN(C2=C(NS(=O)(=O)c3ccccc3)C(=O)c3ccccc3C2=O)CC1 was read as HT1080-NT tox -3%, ELG1 DNA repair -26%, IL1B secr inh 5, TDP1 cell noCPT inconclusive, HT1080 IDH1KD tx 2% and TDP1 cell CPT 23µM*.
For CN1CCN(c2ncc3ncc(=O)n(CCC#N)c3n2)CC1 the results were TDP1 cell noCPT 13% and TDP1 cell CPT 7%.
`Cc1ccc(-n2c3c(c(=O)[nH]c2=O)C(NC(=O)c2ccccc2C)(C(F)(F)F)C(=O)N3)cc1` (stereo not drawn) gave TDP1 cell noCPT 23µM* and TDP1 cell CPT 13µM*.
Screening COc1ccc(C2=NOC(CNC(=S)N3CCOCC3)C2)cc1 (stereo not drawn) returned HT1080-NT tox 0%, ELG1 DNA repair inconclusive, IL1B secr inh -6, TDP1 cell noCPT -3%, HT1080 IDH1KD tx -6% and TDP1 cell CPT -3%.
`Cc1ccc(C23CC4CC(CC(C(=O)N(C)C)(C4)C2)C3)cc1` gave HT1080-NT tox 0%, ELG1 DNA repair 0%, IL1B secr inh -19, TDP1 cell noCPT 21µM*, HT1080 IDH1KD tx -13% and TDP1 cell CPT inconclusive.
`COc1ccccc1N(C)S(=O)(=O)c1ccc(Cl)c(C(=O)OCc2c(C)noc2C)c1` gave HT1080-NT tox 0%, ELG1 DNA repair -29%, IL1B secr inh inconclusive, TDP1 cell noCPT 23µM*, HT1080 IDH1KD tx -2% and TDP1 cell CPT inconclusive.
CCCCN(C(=O)COC(=O)c1sccc1C)c1c(N)n(CCC)c(=O)[nH]c1=O was read as HT1080-NT tox 14%, IL1B secr inh -7, TDP1 cell noCPT -22%, HT1080 IDH1KD tx 7% and TDP1 cell CPT -5%.
CCN(CC)CCCNC(=O)c1nn(C)c2c1CS(=O)(=O)c1ccccc1-2 was read as TDP1 cell noCPT 1% and TDP1 cell CPT 15%.
Screening CCc1ccccc1NC(=O)Nc1ccc(F)cc1 returned HT1080-NT tox 15%, ELG1 DNA repair -4%, IL1B secr inh -20, TDP1 cell noCPT -27%, HT1080 IDH1KD tx 6% and TDP1 cell CPT inconclusive.
Screening COc1cc(N/N=C/c2ccccc2O)ncn1 returned HT1080-NT tox inconclusive, ELG1 DNA repair inconclusive, IL1B secr inh 43, TDP1 cell noCPT 1.5µM*, HT1080 IDH1KD tx inconclusive and TDP1 cell CPT 1.6µM*.
`Clc1ccc(/C=C/c2ccc3ccccc3n2)cc1Cl` gave TDP1 cell noCPT 3.5µM* and TDP1 cell CPT 6.3µM*.
For CC(C)c1ccc(Nc2ncnc3onc(-c4ccc(F)cc4)c23)cc1 the results were TDP1 cell noCPT inconclusive and TDP1 cell CPT 18µM*.
Screening COc1ccc(-n2nnnc2-c2ccc(S(C)(=O)=O)cc2Cl)cc1 returned HT1080-NT tox 0%, ELG1 DNA repair inconclusive, IL1B secr inh 0, TDP1 cell noCPT 5.2µM*, HT1080 IDH1KD tx 8% and TDP1 cell CPT inconclusive.
Screening COc1ccc(NC(=O)CN(C)C(=O)c2cccc(S(=O)(=O)N3CCN(C)CC3)c2)cc1 returned HT1080-NT tox 1%, ELG1 DNA repair 14%, IL1B secr inh 14, TDP1 cell noCPT -14%, HT1080 IDH1KD tx -1% and TDP1 cell CPT -3%.
`CC(=O)N(c1nc(CCl)cs1)c1ccc(C)cc1C` gave HT1080-NT tox 3%, ELG1 DNA repair -2%, IL1B secr inh 0, TDP1 cell noCPT -11%, HT1080 IDH1KD tx 6% and TDP1 cell CPT -4%.

Assay outcomes (PubChem)
